# Assay results as given in PubChem BioAssay (NCI).
# “And” between values parts separate entries of the source, which are not always exact repeats. Identical values can stand only once. The panel holds about 79,000 compounds, 15% with a hit somewhere; the sample as a whole holds those more often. Some structures have more than one record in an assay (separate samples or runs), and their calls can disagree. The source made the active and inactive calls. No stated cut-off is given here; in the data, active means growth inhibition above about 70%; inactive means the rest.
# What was measured:
# [1] = NCI Yeast Anticancer Drug Screen. Data for the rad50 strain (AID 155);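 further: 0% = growth of vehicle-only cultures of the same strain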; conditions: S. cerevisiae rad50 strain growth inhibition, stronger effect = higher value
# Procedure, shortened: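 Cells are treated with compound, grown, and their growth is then scored against vehicle-only cultures of the same repair-deficient yeast strain.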
# [2] = NCI Yeast Anticancer Drug Screen. Data for the mec2-1 strain (AID 157); conditions: S. cerevisiae mec2-1 strain, stronger effect = higher value
# Procedure, shortened: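 Vehicle-treated cultures served as reference for growth inhibition of compound-exposed mec2-1 yeast.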
# [3] = NCI Yeast Anticancer Drug Screen. Data for the sgs1 mgt1 strain (AID 161);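 further: 0% = growth of cultures given vehicle only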; conditions: S. cerevisiae sgs1 mgt1 strain, stronger effect = higher value
# Procedure, shortened: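 Mutant yeast exposed to compound; growth scored against vehicle-only wells.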
# [4] = NCI Yeast Anticancer Drug Screen. Data for the cln2 rad14 strain (AID 165);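 further: 0% = growth equal to vehicle treated cultures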; conditions: S. cerevisiae cln2 rad14 strain, stronger effect = higher value
# Procedure, shortened: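 Each compound was tested on cln2 rad14 yeast. Inhibition of growth was calculated against vehicle-exposed controls.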
# [5] = NCI Yeast Anticancer Drug Screen. Data for the bub3 strain (AID 167); conditions: S. cerevisiae bub3 mutant strain, stronger effect = higher value
# Procedure, shortened: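 Part of a panel of yeast mutants defective in DNA damage repair or cell cycle regulation. Each strain is grown with compound, and inhibition is calculated relative to solvent-treated cultures.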
# [6] = NCI Yeast Anticancer Drug Screen. Data for the mlh1 rad18 strain (AID 175); conditions: S. cerevisiae mlh1 rad18 strain growth inhibition, stronger effect = higher value
# Procedure, shortened: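 Vehicle-treated cultures served as the reference for growth inhibition in a yeast strain carrying DNA damage repair alterations exposed to each compound.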
# [7] = at 5.0 µM (retest, dose inferred, filed as 0.5)
# [8] = at 50.0 µM (retest, dose inferred, filed as 5.0)
Compound,"growth inhibition [1, 7]","growth inhibition [1, 8]",growth inhibition ([1]; at 50.0 µM),"growth inhibition [2, 7]","growth inhibition [2, 8]",growth inhibition ([2]; at 50.0 µM),"growth inhibition [3, 7]","growth inhibition [3, 8]",growth inhibition ([3]; at 50.0 µM),"growth inhibition [4, 7]","growth inhibition [4, 8]",growth inhibition ([4]; at 50.0 µM),"growth inhibition [5, 7]","growth inhibition [5, 8]",growth inhibition ([5]; at 50.0 µM),"growth inhibition [6, 7]","growth inhibition [6, 8]",growth inhibition ([6]; at 50.0 µM)
CC(=O)OC(C)(C)/C=C/C(=O)[C@](C)(O)[C@H]1[C@H](O)C[C@@]2(C)[C@@H]3CC=C4[C@@H](C[C@H](O)[C@H](O)C4(C)C)[C@]3(C)C(=O)C[C@]12C,15% (inactive),98% (active),92.1% (active),52% (inactive),99% (active),93.5% (active),13% (inactive),98% (active),93.3% (active),43% (inactive),98% (active),91.1% (active),65% (inactive),99% (active),91.5% (active),55% (inactive),98% (active),91.8% (active)
Cc1nc2c(Br)cc(Br)cc2c(=O)n1-c1ccccc1N,19% (inactive),22% (inactive),63% (inactive),15% (inactive),17% (inactive),9.45% (inactive),13% (inactive),24% (inactive),63.8% (inactive),18% (inactive),37% (inactive),19.4% (inactive),3% (inactive),4% (inactive),70.2% (active),37% (inactive),34% (inactive),46.2% (inactive)
CCC(C)(c1ccc(O)cc1)c1ccc(O)cc1,13% (inactive),98% (active),98.9% (active),-5% (inactive),99% (active),99.5% (active),3% (inactive),98% (active),98.8% (active),21% (inactive),98% (active),99% (active),43% (inactive),99% (active),96.4% (active),14% (inactive),99% (active),98.7% (active)
CCC[CH2][Sn]([CH2]CCC)([O]C(=O)C(N)CSC)[O]C(=O)C(N)CSC (stereo unspecified),7% (inactive),7% (inactive),90% (active),10% (inactive),10% (inactive),89.3% (active),-5% (inactive),-5% (inactive),86.2% (active),1% (inactive),1% (inactive),52.9% (inactive),-4% (inactive),-4% (inactive),88.8% (active),-18% (inactive),-18% (inactive),83.1% (active)
Clc1ccc(-c2cc(=[N+]3CC[N+](=c4cc(-c5ccc(Cl)cc5)ss4)CC3)ss2)cc1,8% (inactive),3% (inactive),98.3% (active),-158% (inactive),-3% (inactive),98.2% (active),2% (inactive),4% (inactive),98.9% (active),5% (inactive),-9% (inactive),95.7% (active),3% (inactive),-2% (inactive),98% (active),7% (inactive),4% (inactive),98.5% (active)
COc1ccc(CNCCc2ccc(O)c(OC)c2)cc1O,1% (inactive),0% (inactive),31.4% (inactive),1% (inactive),3% (inactive),-2.8% (inactive),4% (inactive),7% (inactive),-0.55% (inactive),-5% (inactive),5% (inactive),-6.35% (inactive),-3% (inactive),-3% (inactive),8.7% (inactive),-1% (inactive),8% (inactive),-4.45% (inactive)
O=c1oc2ccccc2c(O)c1C(c1ccc(OCc2ccccc2)cc1)c1c(O)c2ccccc2oc1=O,16% (inactive),7% (inactive),63.3% (inactive),16% (inactive),51% (inactive),86.3% (active),-33% (inactive),92% (active),65.3% (inactive),-3% (inactive),94% (active),62.2% (inactive),7% (inactive),95% (active),60.2% (inactive),7% (inactive),23% (inactive),50.9% (inactive)
CN(C)CC1CCCCC1=O (stereo unspecified),-169% (inactive),36% (inactive),73.7% (active) and 1.45% (inactive) and -1.35% (inactive),-52% (inactive),-24% (inactive),56.2% (inactive) and -13.8% (inactive) and -15.9% (inactive),-67% (inactive),-6% (inactive),47.4% (inactive) and -15.4% (inactive) and -9.6% (inactive),-77% (inactive),3% (inactive),59.5% (inactive) and 8.3% (inactive) and 0.7% (inactive),-69% (inactive),-26% (inactive),35% (inactive) and -23.4% (inactive) and -3.6% (inactive),-131% (inactive),-38% (inactive),71.9% (active) and 18.1% (inactive) and 5.25% (inactive)
O=S(=O)(O)O.[Pt].c1ccc([PH+](c2ccccc2)c2ccccc2)cc1.c1ccc([PH+](c2ccccc2)c2ccccc2)cc1.c1ccc([PH+](c2ccccc2)c2ccccc2)cc1,23% (inactive),95% (active),93.8% (active),13% (inactive),94% (active),98.1% (active),9% (inactive),94% (active),94.3% (active),8% (inactive),97% (active),97.8% (active),-7% (inactive),92% (active),96.7% (active),39% (inactive),95% (active),95.2% (active)
CNC(=O)N1CN(c2ccccc2)C2(CCN(CCCC(=O)c3ccc(F)cc3)CC2)C1=O,-7% (inactive),31% (inactive),51.5% (inactive),-14% (inactive),23% (inactive),37.9% (inactive),-3% (inactive),40% (inactive),68.3% (inactive),5% (inactive),67% (inactive),70.3% (active),5% (inactive),59% (inactive),76% (active),-20% (inactive),39% (inactive),68.3% (inactive)
O=c1c(O)c(-c2ccccc2)oc2ccccc12.[Pb],3% (inactive),97% (active),94.7% (active),-2% (inactive),97% (active),92.6% (active),6% (inactive),24% (inactive),98.4% (active),-2% (inactive),98% (active),47.8% (inactive),-6% (inactive),98% (active),96.2% (active),8% (inactive),98% (active),98.1% (active)
O=C(O)C1C2c3ccccc3C(c3ccccc32)C1Br (stereo unspecified),-13% (inactive),3% (inactive),2.7% (inactive),0% (inactive),9% (inactive),3.8% (inactive),-7% (inactive),8% (inactive),-1.2% (inactive),3% (inactive),-1% (inactive),34.2% (inactive),-20% (inactive),-29% (inactive),-8.2% (inactive),-11% (inactive),-8% (inactive),14.1% (inactive)
[Cl][Sn]1([c]2ccccc2)[O]CCNCC[O]1,22% (inactive),97% (active),88.1% (active),9% (inactive),99% (active),91.2% (active),12% (inactive),99% (active),90.8% (active),6% (inactive),97% (active),91.8% (active),9% (inactive),98% (active),90% (active),19% (inactive),97% (active),91.8% (active)
O=P(O/C(=C\c1ccccc1)c1ccccc1)(c1ccccc1)c1ccccc1,18% (inactive),96% (active),96.8% (active),17% (inactive),98% (active),98.3% (active),15% (inactive),98% (active),98.2% (active),8% (inactive),97% (active),96.2% (active),11% (inactive),97% (active),97% (active),7% (inactive),97% (active),93.7% (active)
COC1=[C]([Hg][Br])C(OC)OC1OC (stereo unspecified),99% (active),99% (active),99.6% (active),98% (active),99% (active),99.5% (active),99% (active),99% (active),99.5% (active),98% (active),98% (active),98.8% (active),99% (active),99% (active),98.9% (active),99% (active),99% (active),99.5% (active)
CCC1CC2CCC(O2)C(C)C(=O)OC(C)CC2CCC(O2)C(C)C(=O)OC(CC)CC2CCC(O2)C(C)C(=O)OC(C)CC2CCC(O2)C(C)C(=O)O1 (stereo unspecified),-7% (inactive),71% (active),82.3% (active),23% (inactive),88% (active),84.5% (active),-1% (inactive),74% (active),80.7% (active),25% (inactive),79% (active),66.2% (inactive),-4% (inactive),79% (active),79.2% (active),-15% (inactive),85% (active),73.2% (active)
COP(=S)(OC)N(C)C(=O)Oc1cccc2ccccc12,0% (inactive),27% (inactive),48.5% (inactive),-21% (inactive),15% (inactive),39.2% (inactive),-20% (inactive),57% (inactive),60% (inactive),0% (inactive),10% (inactive),55.5% (inactive),9% (inactive),40% (inactive),61.4% (inactive),-14% (inactive),77% (active),80.8% (active)
